# Experimental data taken from publication PMC7826789 (International Journal of Molecular Sciences, 2021).
# How the values were obtained:
# Conditions in all cases: Compound Concentration (nM):1000
# FGFR3 = tested on: FGFR3
# FGFR4 = tested on: FGFR4
# FGR = tested on: FGR
# FLT1 = tested on: FLT1
# FLT3(D835H) = tested on: FLT3(D835H)
# FLT3(D835V) = tested on: FLT3(D835V)
# FLT3(D835Y) = tested on: FLT3(D835Y)
# FLT3(ITD) = tested on: FLT3(ITD)
# FLT3(ITD,D835V) = tested on: FLT3(ITD,D835V)
# FLT3(ITD,F691L) = tested on: FLT3(ITD,F691L)
# FLT3(K663Q) = tested on: FLT3(K663Q)
# FLT3(N841I) = tested on: FLT3(N841I)
# FLT3(R834Q) = tested on: FLT3(R834Q)
# FLT3-autoinhibited = tested on: FLT3-autoinhibited
# FLT3 = tested on: FLT3
# FLT4 = tested on: FLT4
# FRK = tested on: FRK
# FYN = tested on: FYN
# GAK = tested on: GAK
# GCN2(Kin.Dom.2,S808G) = tested on: T1, GCN2(Kin.Dom.2,S808G)
# T1 construct: gene EIF2AK4
# 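Further: KINOMEscan scanMAX binding as percent activity remaining versus control; lower means stronger binding.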
Structure (SMILES),Percent Control (FGFR3),Percent Control (FGFR4),Percent Control (FGR),Percent Control (FLT1),Percent Control (FLT3(D835H)),Percent Control (FLT3(D835V)),Percent Control (FLT3(D835Y)),Percent Control (FLT3(ITD)),"Percent Control (FLT3(ITD,D835V))","Percent Control (FLT3(ITD,F691L))",Percent Control (FLT3(K663Q)),Percent Control (FLT3(N841I)),Percent Control (FLT3(R834Q)),Percent Control (FLT3-autoinhibited),Percent Control (FLT3),Percent Control (FLT4),Percent Control (FRK),Percent Control (FYN),Percent Control (GAK),"Percent Control (GCN2(Kin.Dom.2,S808G))"
NS(=O)(=O)c1ccc(N/N=C2\C(=O)Nc3ccc(C(=O)NCCc4c[nH]cn4)cc32)cc1 [GW300660X],100%,100%,100%,100%,52%,0.8%,62%,80%,1.8%,4.1%,100%,100%,45%,100%,90%,100%,100%,100%,100%,100%
C/C(Nc1ccc(S(N)(=O)=O)cc1)=C1/C(=O)Nc2ccccc21 [GW335962X],97%,100%,78%,100%,87%,0.3%,76%,100%,0.8%,3%,60%,83%,40%,7.7%,56%,100%,96%,90%,61%,100%
CN(C)CCNC(=O)Nc1ccc(N(C)c2ccnc(Nc3ccc(CS(C)(=O)=O)cc3)n2)cc1.Cl [GW830900A],100%,100%,100%,61%,32%,6.3%,35%,8.3%,22%,19%,89%,5.6%,16%,27%,2.9%,54%,99%,93%,13%,100%
O=C(Nc1n[nH]c2nc(-c3ccc(O)cc3)c(Br)cc12)C1CC1 [SB-725317],100%,100%,100%,89%,29%,2.9%,33%,68%,35%,37%,66%,100%,72%,96%,64%,84%,100%,100%,81%,96%
Nc1ncnc2occ(-c3ccc(NC(=O)Nc4cc(C(F)(F)F)ccc4F)cc3)c12 [GW770249X],77%,69%,100%,2.9%,0.9%,4.1%,11%,2.9%,52%,27%,0.5%,0%,0%,33%,0.1%,0.7%,12%,95%,100%,99%
COc1cc2ncn(-c3cc(O[C@H](C)c4ccccc4Cl)c(C(N)=O)s3)c2cc1OC [GSK237701A],57%,100%,67%,69%,11%,0%,28%,33%,5.9%,21%,6.5%,3.3%,14%,95%,21%,9.4%,100%,100%,17%,31%
NS(=O)(=O)c1ccc(N/N=C2\C(=O)Nc3ccc(C(=O)NCc4ccncc4)cc32)cc1 [GW300657X],82%,100%,100%,80%,52%,0%,46%,64%,0.6%,17%,92%,50%,68%,74%,82%,77%,100%,96%,66%,100%
Cl.O=C(Nc1ccc(Oc2ccc3[nH]c(NC(=O)c4ccccc4)nc3c2)cc1)Nc1cc(C(F)(F)F)ccc1F [GW709042A],100%,100%,82%,5.1%,2.8%,28%,14%,3.7%,95%,56%,2.6%,0%,15%,90%,2.4%,12%,71%,100%,100%,84%
O=C1Nc2ccc(C(=O)c3ccco3)cc2C1=Cc1cc(Cl)c(O)c(Cl)c1 [GW406108X],78%,100%,81%,57%,18%,2.2%,15%,47%,12%,29%,83%,54%,73%,84%,71%,100%,100%,92%,5.9%,71%
CN(C)c1cc2c(Nc3ccc4c(cnn4Cc4ccccc4)c3)ncnc2cn1 [GW282974X],100%,84%,73%,94%,85%,59%,100%,82%,100%,100%,79%,100%,95%,93%,73%,100%,100%,90%,76%,100%
CC1=C(C(=O)Nc2ccc3[nH]ncc3c2)C(c2ccc(Cl)c(Cl)c2)CC(=O)N1 (stereo not shown) [GSK299115A],84%,57%,86%,100%,100%,75%,87%,100%,80%,94%,78%,100%,93%,100%,100%,100%,63%,70%,95%,100%
CCS(=O)(=O)c1ccc(OC)c(Nc2ncc(-c3cccc(F)c3)o2)c1 [GW621970X],11%,87%,24%,45%,0.6%,0%,39%,5.8%,0%,25%,7.9%,56%,29%,7.9%,5%,5%,16%,26%,63%,71%
COc1cc(/C=N/Nc2ncnc3[nH]ncc23)ccc1O [GW578748X],100%,100%,63%,89%,25%,0.2%,25%,43%,4.5%,11%,75%,100%,56%,84%,71%,100%,100%,92%,13%,18%
NS(=O)(=O)c1ccc(N/N=C2\C(=O)Nc3ccc(Cl)cc32)cc1 [GW280670X],100%,100%,100%,100%,83%,31%,100%,59%,60%,36%,18%,100%,68%,15%,21%,100%,100%,100%,100%,100%
NS(=O)(=O)c1ccc(Nc2ncc(-c3ccccc3)o2)cc1 [GW572399X],100%,100%,98%,100%,70%,8.5%,80%,53%,29%,42%,9.2%,21%,14%,2%,11%,100%,100%,100%,99%,80%
C[C@@H](Oc1cc(-n2cnc3ccc(OC4CCN(C)CC4)cc32)sc1C(N)=O)c1ccccc1Cl [GSK579289A],86%,79%,91%,75%,9.4%,0%,38%,38%,15%,8.2%,17%,8.1%,18%,87%,18%,81%,93%,86%,69%,39%
COc1cc(C=NNc2ncnc3c2cnn3-c2ccccc2)ccc1O [GW513184X],100%,100%,80%,100%,12%,3%,9.4%,30%,16%,46%,63%,27%,72%,100%,34%,97%,100%,90%,100%,49%
COc1cc(N2CCN(C(C)C)CC2)ccc1Nc1nc(Nc2ccc(F)cc2C(=O)NC[C@@H](O)CO)c2cc[nH]c2n1 [GSK1392956A],97%,95%,81%,94%,100%,69%,68%,88%,79%,40%,100%,74%,100%,95%,78%,85%,100%,100%,6.9%,48%
Cl.O=S1CCN(Cc2ccc(-c3ccc4ncnc(Nc5ccc(OCc6ccccc6)c(F)c5)c4c3)o2)CC1 [GW576924A],100%,100%,100%,100%,100%,99%,83%,100%,100%,100%,93%,100%,100%,87%,90%,100%,100%,100%,100%,100%
COc1cccc(-c2c[nH]c3c(N/N=C/c4ccncc4)ncnc23)c1 [GW814408X],100%,100%,43%,83%,27%,7.5%,16%,21%,3.9%,43%,76%,12%,19%,66%,26%,90%,100%,66%,11%,8.3%
